Measurements as given in PubChem BioAssay AID2073 (Sanford-Burnham Center for Chemical Genomics, 2009).
Hit rate of the full screen: of about 290,000 compounds, about 570 (0.2%) were called active. Another 1% or so got no clear call; they are omitted. Rule as the data show it: active = inhibition mostly above about 51% (no sharp cut-off); inconclusive = no clear call, values can overlap the other calls; inactive = mostly below about 53%. Only a selection was taken, and actives are over-represented in it overall.

Target: Voltage-dependent N-type calcium channel subunit alpha-1B (Homo sapiens) (UniProt Q00975)
Sequence (Q00975 whole entry, looked up): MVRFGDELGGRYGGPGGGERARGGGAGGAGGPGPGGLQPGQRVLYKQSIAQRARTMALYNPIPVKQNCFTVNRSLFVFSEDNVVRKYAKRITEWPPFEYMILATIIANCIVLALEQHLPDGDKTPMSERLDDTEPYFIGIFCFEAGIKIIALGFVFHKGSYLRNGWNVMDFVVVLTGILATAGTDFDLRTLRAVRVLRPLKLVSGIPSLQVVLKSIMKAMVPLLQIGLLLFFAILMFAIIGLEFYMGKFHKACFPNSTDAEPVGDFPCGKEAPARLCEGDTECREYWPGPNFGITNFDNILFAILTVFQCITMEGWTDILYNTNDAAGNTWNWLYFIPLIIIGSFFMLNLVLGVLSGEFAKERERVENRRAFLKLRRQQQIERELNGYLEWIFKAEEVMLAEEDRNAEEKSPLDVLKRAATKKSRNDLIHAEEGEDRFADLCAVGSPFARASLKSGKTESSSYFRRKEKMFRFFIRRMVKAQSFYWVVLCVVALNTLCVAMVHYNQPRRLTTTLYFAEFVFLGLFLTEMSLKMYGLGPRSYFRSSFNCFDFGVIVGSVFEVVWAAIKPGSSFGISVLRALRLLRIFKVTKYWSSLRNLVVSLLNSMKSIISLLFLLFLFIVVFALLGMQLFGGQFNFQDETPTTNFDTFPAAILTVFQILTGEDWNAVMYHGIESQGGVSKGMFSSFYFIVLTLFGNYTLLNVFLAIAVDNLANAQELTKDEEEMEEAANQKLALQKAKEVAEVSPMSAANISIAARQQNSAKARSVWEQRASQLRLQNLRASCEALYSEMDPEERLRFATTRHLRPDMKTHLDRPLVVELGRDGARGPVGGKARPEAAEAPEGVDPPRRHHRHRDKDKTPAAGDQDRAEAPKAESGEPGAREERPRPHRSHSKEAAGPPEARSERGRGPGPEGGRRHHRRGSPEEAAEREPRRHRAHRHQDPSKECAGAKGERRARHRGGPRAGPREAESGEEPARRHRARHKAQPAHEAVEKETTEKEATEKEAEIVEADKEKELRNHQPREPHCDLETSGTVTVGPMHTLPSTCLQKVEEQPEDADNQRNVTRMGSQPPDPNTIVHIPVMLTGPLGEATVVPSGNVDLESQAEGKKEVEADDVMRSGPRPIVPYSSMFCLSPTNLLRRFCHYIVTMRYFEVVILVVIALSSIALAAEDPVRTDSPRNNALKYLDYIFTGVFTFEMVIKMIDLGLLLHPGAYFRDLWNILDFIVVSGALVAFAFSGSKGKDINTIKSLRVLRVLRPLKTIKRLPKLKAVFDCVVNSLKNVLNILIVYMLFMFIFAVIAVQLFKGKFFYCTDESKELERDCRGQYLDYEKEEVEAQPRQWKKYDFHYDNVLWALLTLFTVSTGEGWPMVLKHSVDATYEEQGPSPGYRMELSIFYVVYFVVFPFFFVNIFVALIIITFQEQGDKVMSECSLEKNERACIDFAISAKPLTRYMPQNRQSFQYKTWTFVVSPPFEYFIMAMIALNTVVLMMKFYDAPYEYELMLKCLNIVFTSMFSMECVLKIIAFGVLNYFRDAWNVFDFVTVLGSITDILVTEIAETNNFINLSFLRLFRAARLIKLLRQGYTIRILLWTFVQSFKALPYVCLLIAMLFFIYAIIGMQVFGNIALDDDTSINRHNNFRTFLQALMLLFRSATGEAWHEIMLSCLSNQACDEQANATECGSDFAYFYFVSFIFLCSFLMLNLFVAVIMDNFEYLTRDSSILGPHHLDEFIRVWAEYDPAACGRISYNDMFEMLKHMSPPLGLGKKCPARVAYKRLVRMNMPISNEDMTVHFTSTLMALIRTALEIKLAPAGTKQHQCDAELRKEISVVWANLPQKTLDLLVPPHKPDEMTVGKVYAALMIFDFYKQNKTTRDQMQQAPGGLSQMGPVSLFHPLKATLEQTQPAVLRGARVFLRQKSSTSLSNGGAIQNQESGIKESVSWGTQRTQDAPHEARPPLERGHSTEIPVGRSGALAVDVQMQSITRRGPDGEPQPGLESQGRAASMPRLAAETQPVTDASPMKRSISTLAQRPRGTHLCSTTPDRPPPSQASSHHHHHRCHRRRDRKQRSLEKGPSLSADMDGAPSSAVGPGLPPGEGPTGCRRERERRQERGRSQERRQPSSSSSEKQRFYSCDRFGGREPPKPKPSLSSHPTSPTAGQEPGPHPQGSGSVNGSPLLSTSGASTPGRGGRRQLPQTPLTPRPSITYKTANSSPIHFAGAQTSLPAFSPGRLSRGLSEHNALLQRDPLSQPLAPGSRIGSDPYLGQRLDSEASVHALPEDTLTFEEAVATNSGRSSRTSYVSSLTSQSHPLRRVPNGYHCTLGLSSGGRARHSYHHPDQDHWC
Assay: inhibitors of Mint1-CaV2.2 protein interaction, biochemical, HTRF (AID 2073)
Conditions: at 20 µM, stronger effect = higher value
[1] = measured here: average of repeat tests

Row | Compound | inhibition | inhibition [1]
1 | CCOc1ccc(N2C(=O)CN(C)C2=S)cc1 | -2% (inactive) | 
2 | CC1(C)Cc2nc3sc(C(=O)NCCCO)c(N)c3cc2CS1 | 30.6% (inactive) | 
3 | CCOc1ccccc1N1CSC2=C(C#N)C(c3c(OC)ccc4ccccc34)CC(=O)N2C1 (configuration not stated) | 72.9% (inactive) | 9.7%
4 | Cc1c(Cl)cccc1NC(=O)CCCN1C(=O)c2cccnc2C1=O | 3.3% (inactive) | 
5 | O=C(Cc1n[nH]c(=O)c2ccccc12)NC(c1ccccc1)c1ccccc1 | 1.8% (inactive) | 
6 | Cc1ccc(NC2SC(=O)N(CC(=O)O)C2=O)cc1 (configuration not stated) | -7.4% (inactive) | 
7 | Cc1ccc(NC(=O)c2cc(N3C(=O)C=CC3=O)ccc2N2CCOCC2)cc1Cl | -7.4% (inactive) | 
8 | CC(=O)Nc1ccc(NC(=O)c2cc(-c3cc(C)c(C)cc3O)n[nH]2)cc1 | -5.1% (inactive) | 
9 | CC(=O)C1(C)OC(N)=C(C#N)C(c2ccccc2)C1(C#N)C#N (configuration not stated) | 48% (inactive) | 
10 | Cc1ccc(S(=O)(=O)n2c(=O)oc3ccccc32)cc1 | -5.8% (inactive) | 
11 | Nn1cnnc1N/N=C\c1ccc(-c2ccccc2[N+](=O)[O-])o1 | 62% (active) | 
12 | CCc1ccc2nc(NC(=O)c3ccc(N4C(=O)CCC4=O)cc3)sc2c1 | 32.1% (inactive) | 
13 | COc1ccc(C2CC(=O)N3CN(c4ccccc4F)CSC3=C2C#N)cc1OC (configuration not stated) | 79.9% (inactive) | 38.6%
14 | CCCSc1nc(N2CCOCC2)c2c(c1C#N)CC(C)(C)SC2 | 0.4% (inactive) | 
15 | CCn1cc(C(=O)Nc2ccc(F)c(F)c2)cn1 | 8.5% (inactive) | 
16 | CCCNC(=O)OC[C@H]1O[C@H](CCO/N=C/c2ccc(C(=O)N3[C@H](c4ccc(C)cc4)[C@@H](C)CC[C@H]3C(=O)OC)cc2)C=C[C@@H]1Oc1ccc(OC)cc1 | 6.9% (inactive) | 
17 | COc1ccccc1N=Cc1c(C)c(C#N)c2[nH]c3ccccc3n2c1=O | 71.7% (active) | 
18 | O=C(Nc1ccc(S(=O)(=O)Nc2nccs2)cc1)c1ccc(F)cc1 | 11.1% (inactive) | 
19 | Cc1c(-c2ccnc3cc(C(=O)O)nn23)cnn1C | 49.5% (inactive) | 
20 | C=CC#CC1(O)CC(C)[N+](C)(C)CC1C (configuration not stated) | 17.6% (inactive) | 
21 | Cc1cc(C)cc(NC(=S)Nc2cccc3cnccc23)c1 | 16.7% (inactive) | 
22 | Cc1ccc(N=C2NC(=O)/C(=C/C=C/c3ccco3)S2)cc1 | 36.2% (inactive) | 
23 | Cc1ccc(C)c(N2CCN(C(=O)CCn3c(=S)[nH]c4cc5c(cc4c3=O)OCO5)CC2)c1 | 4.3% (inactive) | 
24 | O=C(Nc1nc2ccccc2s1)c1cccc(S(=O)(=O)N2CCc3ccccc32)c1 | 8.8% (inactive) | 
25 | Cc1[nH]n(-c2ccccc2)c(=O)c1C=Nc1ccc(S(N)(=O)=O)cc1 | 0.1% (inactive) | 
